# PubChem BioAssay AID1159580 (chemical genetic matrix, 2015)
# The campaign covered roughly 5,500 compounds. About 2,000 (36%) were called active. Roughly 18% stayed inconclusive and do not appear here. This is one part of the list. A number with no mark means an inactive call. Cut-off read from the data, not from the text of the source: active = normalized growth mostly below about 0.91 (no sharp cut-off); inconclusive = no clear call, values can overlap the other calls; inactive = mostly above about 0.92.
# Assay: chemical genetic growth profiling, strain panel (AID 1159580);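 note: tested at 20 µM; growth read once vehicle control cultures reached saturation at 30 °C; 1 = growth at the plate median or of vehicle wells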
# Conditions: growth OD
smiles,measurement,setting,value
CC/C(=C(/CC)c1ccc(O)cc1)c1ccc(O)cc1,normalized growth,"S. cerevisiae deletion strains, locus YKL009W, strain mrt4, stronger effect = lower value",0.916
same,normalized growth,"S. cerevisiae deletion strains, locus YKL068W, stronger effect = lower value",1.01
same,normalized growth,"S. cerevisiae deletion strains, locus YKL085W, strain MDH1 (second series), stronger effect = lower value",0.973
same,normalized growth,"S. cerevisiae deletion strains, locus YKL085W, strain MDH1, stronger effect = lower value",0.973
same,normalized growth,"S. cerevisiae deletion strains, locus YKL160W, strain elf1, stronger effect = lower value",0.955
same,normalized growth,"S. cerevisiae deletion strains, locus YKL190W, strain CNB1, stronger effect = lower value",1
same,normalized growth,"S. cerevisiae deletion strains, locus YKR001C, strain vps1, stronger effect = lower value",0.987
same,normalized growth,"S. cerevisiae deletion strains, locus YKR026C, strain gcn3, stronger effect = lower value",1.02
same,normalized growth,"S. cerevisiae deletion strains, locus YKR091W, strain srl3, stronger effect = lower value",1.01
same,normalized growth,"S. cerevisiae deletion strains, locus YLL001W, strain dnm1, stronger effect = lower value",1
same,normalized growth,"S. cerevisiae deletion strains, locus YLL026W, stronger effect = lower value",1
same,normalized growth,"S. cerevisiae deletion strains, locus YLL041C, strain sdh2, stronger effect = lower value",1.02
same,normalized growth,"S. cerevisiae deletion strains, locus YLR027C, strain aat2, stronger effect = lower value",1.01
same,normalized growth,"S. cerevisiae deletion strains, locus YLR039C, strain RIC1, stronger effect = lower value",0.481 (active)
same,normalized growth,"S. cerevisiae deletion strains, locus YLR058C, strain SHM2, stronger effect = lower value",0.943
same,normalized growth,"S. cerevisiae deletion strains, locus YLR102C, strain apc9, stronger effect = lower value",1.01
same,normalized growth,"S. cerevisiae deletion strains, locus YLR113W, strain HOG1, stronger effect = lower value",0.963
same,normalized growth,"S. cerevisiae deletion strains, locus YLR221C, strain rsa3, stronger effect = lower value",0.956
same,normalized growth,"S. cerevisiae deletion strains, locus YLR258W, strain gsy2, stronger effect = lower value",0.963
same,normalized growth,"S. cerevisiae deletion strains, locus YLR262C, strain YPT6 (second series), stronger effect = lower value",0.485 (active)
same,normalized growth,"S. cerevisiae deletion strains, locus YLR262C, strain YPT6, stronger effect = lower value",0.439 (active)
same,normalized growth,"S. cerevisiae deletion strains, locus YLR268W, strain sec22, stronger effect = lower value",0.945
same,normalized growth,"S. cerevisiae deletion strains, locus YLR320W, strain mms22, stronger effect = lower value",0.84 (active)
same,normalized growth,"S. cerevisiae deletion strains, locus YLR330W, strain CHS5, stronger effect = lower value",0.981
same,normalized growth,"S. cerevisiae deletion strains, locus YLR342W, strain FKS1 (second series), stronger effect = lower value",0.89
same,normalized growth,"S. cerevisiae deletion strains, locus YLR342W, strain FKS1, stronger effect = lower value",1.01
same,normalized growth,"S. cerevisiae deletion strains, locus YLR357W, strain rsc2, stronger effect = lower value",1.14
same,normalized growth,"S. cerevisiae deletion strains, locus YLR370C, strain arc18, stronger effect = lower value",1.01
same,normalized growth,"S. cerevisiae deletion strains, locus YLR371W, strain rom2, stronger effect = lower value",1.02
same,normalized growth,"S. cerevisiae deletion strains, locus YLR384C, strain iki3, stronger effect = lower value",1.02
same,normalized growth,"S. cerevisiae deletion strains, locus YLR418C, strain cdc73, stronger effect = lower value",0.956
same,normalized growth,"S. cerevisiae deletion strains, locus YML016C, strain PPZ1, stronger effect = lower value",1.01
same,normalized growth,"S. cerevisiae deletion strains, locus YML032C, strain rad52, stronger effect = lower value",0.914
same,normalized growth,"S. cerevisiae deletion strains, locus YML120C, strain ndi1, stronger effect = lower value",1.01
same,normalized growth,"S. cerevisiae deletion strains, locus YML124C, strain tub3, stronger effect = lower value",1.01
same,normalized growth,"S. cerevisiae deletion strains, locus YMR058W, strain fet3, stronger effect = lower value",0.974
same,normalized growth,"S. cerevisiae deletion strains, locus YMR078C, strain ctf18, stronger effect = lower value",1
same,normalized growth,"S. cerevisiae deletion strains, locus YMR125W, strain sto1, stronger effect = lower value",1.09
same,normalized growth,"S. cerevisiae deletion strains, locus YMR129W, stronger effect = lower value",1.02
same,normalized growth,"S. cerevisiae deletion strains, locus YMR205C, strain PFK2, stronger effect = lower value",0.943
same,normalized growth,"S. cerevisiae deletion strains, locus YMR223W, strain ubp8, stronger effect = lower value",0.942
same,normalized growth,"S. cerevisiae deletion strains, locus YMR231W, strain pep5, stronger effect = lower value",1.03
same,normalized growth,"S. cerevisiae deletion strains, locus YMR307W, strain GAS1, stronger effect = lower value",0.569 (active)
same,normalized growth,"S. cerevisiae deletion strains, locus YNL067W, strain RPL9B, stronger effect = lower value",0.933
same,normalized growth,"S. cerevisiae deletion strains, locus YNL071W, strain lat1, stronger effect = lower value",0.913 (active)
same,normalized growth,"S. cerevisiae deletion strains, locus YNL153C, strain GIM3, stronger effect = lower value",0.918
same,normalized growth,"S. cerevisiae deletion strains, locus YNL183C, strain NPR1, stronger effect = lower value",0.921
same,normalized growth,"S. cerevisiae deletion strains, locus YNL209W, strain ssb2, stronger effect = lower value",0.981
same,normalized growth,"S. cerevisiae deletion strains, locus YNL233W, strain BNI4, stronger effect = lower value",0.896
same,normalized growth,"S. cerevisiae deletion strains, locus YNL248C, strain rpa49, stronger effect = lower value",1.02
same,normalized growth,"S. cerevisiae deletion strains, locus YNL250W, strain rad50, stronger effect = lower value",1
same,normalized growth,"S. cerevisiae deletion strains, locus YNL271C, strain bni1, stronger effect = lower value",1
same,normalized growth,"S. cerevisiae deletion strains, locus YNL298W, strain CLA4, stronger effect = lower value",0.914
same,normalized growth,"S. cerevisiae deletion strains, locus YNL307C, strain MCK1, stronger effect = lower value",0.995
same,normalized growth,"S. cerevisiae deletion strains, locus YNL322C, strain KRE1 (second series), stronger effect = lower value",1.03
same,normalized growth,"S. cerevisiae deletion strains, locus YNL322C, strain KRE1, stronger effect = lower value",0.992
same,normalized growth,"S. cerevisiae deletion strains, locus YNR049C, strain mso1, stronger effect = lower value",1.01
same,normalized growth,"S. cerevisiae deletion strains, locus YNR052C, strain pop2, stronger effect = lower value",0.99
same,normalized growth,"S. cerevisiae deletion strains, locus YOL006C, strain TOP1, stronger effect = lower value",0.73
same,normalized growth,"S. cerevisiae deletion strains, locus YOL012C, strain htz1",1.4
same,normalized growth,"S. cerevisiae deletion strains, locus YOL147C, strain pex11, stronger effect = lower value",1.02
same,normalized growth,"S. cerevisiae deletion strains, locus YOR001W, strain rrp6, stronger effect = lower value",0.997
same,normalized growth,"S. cerevisiae deletion strains, locus YOR061W, strain CKA2, stronger effect = lower value",0.976
same,normalized growth,"S. cerevisiae deletion strains, locus YOR069W, strain VPS5, stronger effect = lower value",1
same,normalized growth,"S. cerevisiae deletion strains, locus YOR070C, strain gyp1, stronger effect = lower value",0.945
same,normalized growth,"S. cerevisiae deletion strains, locus YOR080W, strain dia2, stronger effect = lower value",1.02
same,normalized growth,"S. cerevisiae deletion strains, locus YOR083W, strain WHI5, stronger effect = lower value",0.948
same,normalized growth,"S. cerevisiae deletion strains, locus YOR106W, strain vam3, stronger effect = lower value",0.951
same,normalized growth,"S. cerevisiae deletion strains, locus YOR136W, strain idh2, stronger effect = lower value",1.01
same,normalized growth,"S. cerevisiae deletion strains, locus YOR144C, strain elg1, stronger effect = lower value",1.01
same,normalized growth,"S. cerevisiae deletion strains, locus YOR184W, strain ser1, stronger effect = lower value",0.812 (active)
same,normalized growth,"S. cerevisiae deletion strains, locus YOR231W, strain MKK1, stronger effect = lower value",0.976
same,normalized growth,"S. cerevisiae deletion strains, locus YOR265W, strain rbl2, stronger effect = lower value",0.999
same,normalized growth,"S. cerevisiae deletion strains, locus YOR270C, strain vph1, stronger effect = lower value",0.728 (active)
same,normalized growth,"S. cerevisiae deletion strains, locus YOR290C, strain snf2, stronger effect = lower value",0.961
same,normalized growth,"S. cerevisiae deletion strains, locus YOR316C, strain cot1, stronger effect = lower value",1
same,normalized growth,"S. cerevisiae deletion strains, locus YPL051W, strain arl3, stronger effect = lower value",0.919
same,normalized growth,"S. cerevisiae deletion strains, locus YPL055C, strain LGE1, stronger effect = lower value",0.811
same,normalized growth,"S. cerevisiae deletion strains, locus YPL078C, strain atp4, stronger effect = lower value",0.953
same,normalized growth,"S. cerevisiae deletion strains, locus YPL106C, strain sse1, stronger effect = lower value",1.12
same,normalized growth,"S. cerevisiae deletion strains, locus YPL240C, strain hsp82, stronger effect = lower value",1.01
same,normalized growth,"S. cerevisiae deletion strains, locus YPL256C, strain CLN2, stronger effect = lower value",0.977
same,normalized growth,"S. cerevisiae deletion strains, locus YPR119W, strain clb2, stronger effect = lower value",1
same,normalized growth,"S. cerevisiae deletion strains, locus YPR141C, strain kar3, stronger effect = lower value",1.03
same,normalized growth,"S. cerevisiae deletion strains, locus YPR163C, strain tif3, stronger effect = lower value",1.02
same,normalized growth,"S. cerevisiae deletion strains, locus YPR167C, strain met16, stronger effect = lower value",1
same,normalized growth,"S. cerevisiae deletion strains, strain wtn01, stronger effect = lower value",0.971
same,normalized growth,"S. cerevisiae strains, strain wild type, stronger effect = lower value",0.948
